Here are results for 35 sequences from the supplement of paper PMC10338343.

± gives the standard deviation.

The assay deals with MILI (PIWIL2) piRISC loaded with L1MC piRNA (26 nt). Kind of assay: pre-steady-state target cleavage rate (min^-1); guide: L1MC piRNA 5'p-UAACUAAAUACUAUGCAAGCUGUAGG; MIWI and MILI are mouse PIWI proteins and EfPiwi is from a freshwater sponge; tags in brackets are library labels; higher = faster piRNA-guided slicing of the target. The conditions noted are these: auxiliary factor: 500 nM mouse GTSF1. The procedure, abridged:
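A transcribed, DNA-blocked target RNA library (0.1 nM) and 1 nM active affinity-purified piRISC bearing one synthetic guide were incubated in HEPES–potassium acetate buffer at 33 °C for 0–8 or 0–960 min, either with or without 500 nM GTSF1 partner protein. Uncleaved targets were sequenced, normalised to depth and to weakly complementary targets, and pooled over three trials, with k3 capped at 0.0001 min^-1. The pre-steady-state cleavage rate was derived with a burst-and-steady-state fit.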
For UCCUGGAUGUCGAAGCAUAGUAUAUAGUAA, the “pre-steady-state target cleavage rate” value came out at 0.012 ± 0.0042.

With UCCUCCUACAGCUUGCAUAUGUAUUUAGUUA, the “pre-steady-state target cleavage rate” value came out at 0.0106 ± 0.0057.

Turning to UCCUGGAUGUCGAAGCAUAGUAUUAAGUAA, the “pre-steady-state target cleavage rate” value is 0.0172 ± 0.0065.

For the sequence UCCUGGAUGUGCUUGCCAUAGUAUUUAGUUA, the “pre-steady-state target cleavage rate” value is 0.014 ± 0.0071.

With UCCUGGUACAGCUUGCAUAGUAUAUAGAAA, the “pre-steady-state target cleavage rate” value amounted to 0.0845 ± 0.028.

Turning to UCCUGCUACACGAUGCAUAGUAUUUUCAAA, the “pre-steady-state target cleavage rate” value was determined as 0.117 ± 0.034.

For the sequence UCCUGGUACAGCUUGCAUAGUAAAUAGAAA, the “pre-steady-state target cleavage rate” value amounted to 0.081 ± 0.025.

Consider UCCUGGUUCAGCUUGCAUAGUAUUUACUUA, for which the “pre-steady-state target cleavage rate” value is 0.0561 ± 0.02.

UCCUGGAUCUCGUUGCAUAGUAUUUAGAAA: the “pre-steady-state target cleavage rate” value came out at 0.141 ± 0.024.

Consider UCCUGCUACAGCUUGCAUAGAUUUAGUUA, for which the “pre-steady-state target cleavage rate” value stood at 0.00937 ± 0.0054.

UCCUGGAUGAGCUUGCUUAGUAUUUACAAA: the “pre-steady-state target cleavage rate” value worked out at 0.0262 ± 0.011.

For the sequence UCCUGGUACAGCUUGCAUCAGUAUUUAGUUA, the “pre-steady-state target cleavage rate” value came out at 0.0101 ± 0.0042.

For UCCUGGAUCAGCUUGCAAAGUAUUUUCAAA, the “pre-steady-state target cleavage rate” value amounted to 0.00923 ± 0.0045.

Turning to UCCUGGAUGUCCUACCAUAGUAUUUAGUUA, the “pre-steady-state target cleavage rate” value was 0.0632 ± 0.015.

As to UCCUGCUAGUCCUUGCAUAGUAUUUAGUAA, the “pre-steady-state target cleavage rate” value amounted to 0.0749 ± 0.018.

With UCCUGGAUGUCGAAGCAUAGUAUUUAGAUUA, the “pre-steady-state target cleavage rate” value was found to be 0.00757 ± 0.0041.

Consider UCCUGCUACAGCUUGCAAUGUAUUUUCAAA, for which the “pre-steady-state target cleavage rate” value is 0.00975 ± 0.0041.

In the case of UCCUGGUACAGCUUGCAUAGUAUAAAGUAA, the “pre-steady-state target cleavage rate” value worked out at 0.0705 ± 0.02.

Regarding UCCUGGAUGUCGAACGAUCAGUAUUUAGUUA, the “pre-steady-state target cleavage rate” value was less than 0.0001.

In the case of UCCUGGAUGAGCUAGCAUAGUAUUUACAAA, the “pre-steady-state target cleavage rate” value is 0.0471 ± 0.015.

In the case of UCCUGGUACAGCUUGCAUAGUAUAAUCAAA, the “pre-steady-state target cleavage rate” value was found to be 0.0264 ± 0.0091.

In the case of UCCUGGAACAGCUUCGUUAGUAUUUAGUAA, the “pre-steady-state target cleavage rate” value came out at 0.115 ± 0.017.

Turning to UCCUGGAUGUCGUUGCAUAGUAUUAAGUAA, the “pre-steady-state target cleavage rate” value worked out at 0.0273 ± 0.012.

Turning to UCCUGGAUCAGCUUCCAUUGUAUUUAGUUA, the “pre-steady-state target cleavage rate” value worked out at 0.0508 ± 0.0093.

On to UCCUGGAUGUGCUUGCAUAGUAUUUAUUUA, for which the “pre-steady-state target cleavage rate” value worked out at 0.0305 ± 0.011.

With UCCUGGAACAGCUUGCAUAGUAAAAAGUAA, the “pre-steady-state target cleavage rate” value amounted to 0.076 ± 0.022.

For UCCUGGAUCACCUUCCAUAGUAUUUAGUUA, the “pre-steady-state target cleavage rate” value was 0.0405 ± 0.012.

On to UCCUCCUACAGCUUGGUUAGUAUUUUCAAA, for which the “pre-steady-state target cleavage rate” value is 0.0137 ± 0.007.

Take UCCUGGUACAGCUUGCAUAGAAUUUAGAUA: the “pre-steady-state target cleavage rate” value came to 0.0253 ± 0.013.

On to UCCUGGAUGAGGAAGCAUAGUAUUUAGUAA, for which the “pre-steady-state target cleavage rate” value amounted to 0.0509 ± 0.013.

For the sequence “UCCUCCUACAGCUUGCAUAGUUAAAUCAAA [g10:g26:cont:t1A]”, the “pre-steady-state target cleavage rate” value is 0.0191 ± 0.0072.

Turning to UCCUGGAUGUGCUUGCAUAGUAUUUGUUA, the “pre-steady-state target cleavage rate” value was 0.0295 ± 0.011.

With UCCUGCUACACCUUGCAUAGUAUUUAGAAA, the “pre-steady-state target cleavage rate” value stood at 0.169 ± 0.036.

Turning to UCCUCCUACAGCAAGCAUAGUAUUUUCAAA, the “pre-steady-state target cleavage rate” value was 0.111 ± 0.025.

Take UCCUGGUACAGCUUGCAUUGUAUUAAGUUA: the “pre-steady-state target cleavage rate” value amounted to 0.0503 ± 0.011.
